Measurements taken from the supplement of paper PMC3484114.
± gives the standard deviation.

The molecules below were run on OVCAR-3-derived ovarian cancer stem-like cells (spheroids) (assay: cell growth relative to untreated control; higher = more growth (less inhibition)). Conditions: 2.29 µM; 96 h.
Outline: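 Viability of stem-like cells from OVCAR-3 spheroids was assessed with TOX8 resazurin fluorescence at ex 560/em 590 nm. The cells had been trypsin-dissociated, seeded at 50,000 cells/mL in stem cell medium in ultra-low attachment 96-well plates and preincubated 24 h, then treated with compounds at 2.29 uM for 96 h at 37°C, 5% CO2, in 4 replicate wells, with fluorescence read after 4 h. Results were converted to percent growth against untreated wells after blank subtraction and Grubbs outlier removal.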

| Compound | cell growth [%] |
| --- | --- |
| CC[C@@]1(O)C[C@H](O[C@H]2C[C@H](N(C)C)[C@H](O[C@H]3C[C@@H]4O[C@H]5CC(=O)[C@H](C)O[C@H]5O[C@@H]4[C@H](C)O3)[C@H](C)O2)c2c(cc3c(c2O)C(=O)c2c(O)ccc(O)c2C3=O)[C@H]1C(=O)OC | 11 ± 3.4 |
| O=c1[nH]c2ccccc2n1C1CCN(CCCC(c2ccc(F)cc2)c2ccc(F)cc2)CC1 | 90.6 ± 41 |
| [Cl][Hg][c]1ccc2ccccc2c1 | 62.6 ± 8.8 |
| Cc1cc(N(CCCl)CCCl)ccc1/C=N/NC(=O)Cc1cc(=O)oc2cc(O)ccc12 | 113 ± 53 |
| C=Cc1cc(OC)c2c(c1)c(=O)oc1c2cc(OC)c2c(O)ccc(C3OC(C)C(O)C(C)(O)C3O)c21 (configuration not stated) | 8.6 ± 6 |
| COC1CC(OC2CCC3(C=O)C4CCC5(C)C(C6=CC(=O)OC6)CCC5(O)C4CCC3(O)C2)OC(C)C1OC1OC(CO)C(O)C(O)C1O (configuration not stated) | 8.05 ± 3.3 |
| C[Si](C)(CN)CN.[Cl][Pt][Cl] | 137 ± 53 |
| NP(=O)(Oc1c2occc2cc2ccc(=O)oc12)N(CCCl)CCCl (configuration not stated) | 72.2 ± 18 |
| CC1OC(O[C@@H]2C=C3CC[C@@H]4[C@H](CC[C@]5(C)[C@@H](c6ccc(=O)oc6)CC[C@]45O)[C@@]3(C)CC2)C(O)C(O)C1O (some centres not stated) | 24.5 ± 6.9 |
| O=C1OC(c2ccccc2)=N/C1=C\c1ccc(N(CCCl)CCCl)cc1 | 64.5 ± 12 |
| O=[Se](O)O.[Na+] | 112 ± 29 |
| O=C([CH-]C(=O)C(F)(F)F)c1ccccc1.O=C([CH-]C(=O)C(F)(F)F)c1ccccc1.O=C([CH-]C(=O)C(F)(F)F)c1ccccc1.O=C([CH-]C(=O)C(F)(F)F)c1ccccc1.[Eu+3].c1ccncc1 | 104 ± 18 |
